Sampled rows, rich in hits. Any-hit rate of the full collection: about 3.4%.
FBW7 activator: activators of human E3 ligase FBW7. Q969H0. AlphaScreen FBW7–phospho-cyclin E peptide binding, activator screen. normalized activity (activation), % at 26.1 µM. 650,000 compounds, 0.13% hits. AID 1259310; in the data active = normalized activity above about 1.9%;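 also: purified mutant Fbw7 with reduced substrate affinity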
MITF primary: human MITF inhibition, primary screen | AID 1259374 | AlphaScreen MITF homodimerization, bead proximity signal | inhibition, % at 2.6 µM | 650,000 compounds, 0.91% hits | O75030; in the data active = inhibition above about 50%;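 also: 0% = vehicle wells with protein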
GPR151 activ: activators of human GPR151; activation, % at 11.2 µM; AID 1508602; PathHunter beta-arrestin GPR151 cells, luminescence; 650,000 compounds, 1% hits; Q8TDV0; in the data active = activation above about 4.9%;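 also: 0% = median of compound wells and 100% = cells with positive control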
Target sequence (Q8TDV0 whole entry, looked up): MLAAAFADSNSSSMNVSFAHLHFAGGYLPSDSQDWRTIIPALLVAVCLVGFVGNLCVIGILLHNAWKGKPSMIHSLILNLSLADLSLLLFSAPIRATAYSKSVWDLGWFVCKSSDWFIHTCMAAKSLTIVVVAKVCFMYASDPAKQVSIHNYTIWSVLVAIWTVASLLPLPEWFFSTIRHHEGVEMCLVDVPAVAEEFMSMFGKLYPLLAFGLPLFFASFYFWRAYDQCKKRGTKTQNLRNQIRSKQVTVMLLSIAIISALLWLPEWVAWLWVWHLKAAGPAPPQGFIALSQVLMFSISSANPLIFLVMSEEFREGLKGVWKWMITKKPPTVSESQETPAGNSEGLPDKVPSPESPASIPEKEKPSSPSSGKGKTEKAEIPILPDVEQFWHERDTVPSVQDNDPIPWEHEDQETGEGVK
TEAD-YAP inh: TEAD-YAP interaction inhibition; HEK-TIYL cells, TEAD-Gal4/YAP UAS-luciferase luminescence; inhibition, % at 9.12 µM; 640,000 compounds, 1.4% hits; AID 1259422; in the data active = inhibition above about 32%;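 also: 0% = median of test compound wells and 100% = reference inhibitor wells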
An asterisk follows results filed as active.

SMILES	FBW7 activator	MITF primary	GPR151 activ	TEAD-YAP inh
COc1cccc(NC(=O)c2cn(-c3ccc(Cl)cc3)c(=O)c3ccccc23)c1	0	8	-1	8
CC(C)c1ccc(NC(=O)CSc2nc3[nH]ncc3c(=O)n2-c2ccccc2)cc1	0	3	4	39*
O=c1cc2oc3cc(O)c(O)cc3c(-c3ccccn3)c-2cc1O	-2	86*	-1	5
O=C(Nc1ccc2[nH]ncc2c1)c1ccc(OC2CCOCC2)nc1	0	21	0	48*
NC(=O)c1ccccc1Nc1nc(Nc2ccc(N3CCCC3=O)cc2)ncc1Cl	0	-5	3	78*
Cc1cc(Nc2cc(Nc3ccccc3C(N)=O)ccn2)ccc1N1CCOCC1	0	17	2	34*
CCOc1ccc(N/C=C/C(=O)c2cccs2)cc1	1	17	0	37*
COc1cc(Nc2ccnc(Nc3ccc(-n4ccnc4)cc3)n2)cc(OC)c1OC	0	9	3	51*
O=C(c1ncoc1-c1ccc2ccccc2c1)N1CCN(c2ncccn2)CC1	0	-1	0	1
CC1(C)CCN2CCC(C)(C)c3c(O)ccc1c32	0	23	0	38*
O=C(NC1(C(F)(F)F)NC(=O)N(c2ccc(F)cc2)C1=O)c1ccc(F)cc1 (stereo not drawn)	0	5	1	11
COc1ccc2c(c1)CC(C(=O)Nc1ccc(-c3cn[nH]c3C)cc1OCCO)CO2 (stereo not drawn)	1	20	-1	55*
Cc1cccc(NC(=O)c2cc3nc(-c4ccc5c(c4)OCO5)cc(C(F)(F)F)n3n2)c1C	0	1	-2	-10
COc1ccc2nc(C)cc(Nc3ccc(O)cc3)c2c1	0	2	-1	34*
Cc1c(-c2ccc(F)cc2)[n+](=O)c2c(n1[O-])CCCC2	0	5	0	11
CN1CCN(c2ccc(CNS(=O)(=O)Cc3cccc(C(F)(F)F)c3)cc2)CC1	0	4	0	38*
CC(NC(=O)c1cc(S(=O)(=O)N2CCc3ccccc32)cn1C)c1ccccc1 (stereo not drawn)	0	-13	2	-11
Cc1ccnc(NC(c2ccc(Cl)cc2)c2ccc3cccnc3c2O)c1 (stereo not drawn)	-1	13	1	84*
CCCOc1ccc(C(=O)CCC(=O)OCC(=O)NC(=O)OCC)cc1	0	-2	2	-6
COc1ccc(/C=N/n2c(C)nnc2-n2nc(C)cc2C)cc1[N+](=O)[O-]	0	15	-2	5
c1ccc(CC2CCN(Cc3ccccn3)CC2)cc1	0	24	3	2
O=S(=O)(c1cccnc1)N1CC(c2nc(C3CC3)no2)C1	0	-11	-1	5
COc1ccc(OC)c(C(C)NC(=S)Nc2cccc(C(C)=O)c2)c1 (stereo not drawn)	0	6	0	6
CCN(CC)Cc1cc(Cl)c2cccnc2c1O	-1	55*	0	74*
Cc1ccc2nc(SCC(=O)Nc3ncc(C)s3)c(C#N)cc2c1	3.8*	7	0	-73
SMILES	FBW7 activator	MITF primary	GPR151 activ	TEAD-YAP inh
COCC(=O)NC(c1ccccc1)c1cc(Cl)c2cccnc2c1O (stereo not drawn)	0	27	0	24
Fc1ccc(-c2nsc3c(N4CCOCC4)ncnc23)cc1	0	-1	0	68*
Cc1ccc2c(c1)-c1c(cnn1CC(=O)Nc1ccc(C)c(F)c1)CO2	0	-10	0	-6
O=C(Cn1cnc2c(c1=O)C1CCCCC1S2)NCC(=O)N1CCC2(CC1)OCCO2 (stereo not drawn)	0	16	1	11
COC(=O)c1ccc(Nc2nc(NCc3ccco3)c3ccccc3n2)cc1	0	-12	-6	75*
CC1=CC2=NC(=O)/C(=C\c3cc(C)n(-c4ccc(Cl)cc4)c3C)C(=N)N2O1	0	3	0	13
Cc1ccc(OC(=O)c2ccccc2Cl)c(-n2nc3ccccc3n2)c1	7.6*	0	-1	-20
COc1ccc(C(=O)CSc2nc3scc(-c4ccccc4)c3c(=O)n2-c2ccccc2)cc1OC	1.9*	23	0	-4
NS(=O)(=O)c1ccc2c(c1)C1C=CCC1C(C(=O)O)N2 (stereo not drawn)	0	72*	-1	5
Oc1c(C(c2ccccc2Cl)N2CCCCC2)ccc2cccnc12 (stereo not drawn)	-1	26	-1	87*
Cc1nn(-c2ccccc2)c(Cl)c1/C=N/Nc1ncnc(N)c1[N+](=O)[O-]	0	2	2	32*
CCOC(=O)c1c(C)[nH]c(C(=O)CSc2nc(C)c(C)c(C)n2)c1C	0	6	-1	4
O=C(CCc1nnc(-c2ccc3c(c2)OCO3)o1)NCCCc1ccccc1	0	-11	1	-6
COc1ccc(S(=O)(=O)N(C)Cc2ccccc2)c(Cl)c1Cl	0	-6	-1	-4
O=C(COc1cccc([N+](=O)[O-])c1)N/N=C\C(Br)=C\c1ccccc1	0	-1	-1	-1
COc1ccccc1-n1cc(CN2CCN3C(=O)[C@H](CO)NC(=O)[C@H]3C2)cn1	0	16	0	7
COc1ccc(/C=C2\C=C(c3ccccc3)N(c3ccccc3)C2=O)cc1	0	4	1	-48
Cc1nc2c(c(N3CCCCC3)n1)CN(C(=O)c1cccc(C#N)c1)CC2	0	-15	4	-7
FC(F)(F)c1ccc(Cn2c(COc3ccc(Cl)cc3Cl)nc3ccccc32)cc1	0	-2	-2	-46
CNC(=O)c1ccncc1Nc1cc(Nc2ccc3c(c2)CC(=O)N3)ncc1C(F)(F)F	0	2	3	-7
CCOc1ccc(Nc2nc(-c3sc(C)nc3C)cs2)cc1	0	6	-1	41*
Cn1cccc1/C=C1\CCc2ccccc2C1=O	0	7	-8	64*
c1ccc(COc2ccc(OCCn3cncn3)cc2)cc1	0	2	-1	-17
CCCCN(CCCC)c1nc(N)ncc1[N+](=O)[O-]	0	3	1	34*
O=C(NC1CC1)c1cncc(-c2ccccc2)c1	0	-1	1	4
SMILES	FBW7 activator	MITF primary	GPR151 activ	TEAD-YAP inh
Cc1nc2cc(NC(=O)c3ccc4c(c3)OCCO4)ccc2s1	0	7	-7	61*
Cn1c(Nc2nc(NCCc3ccc(O)cc3)c3ncn(C4CCCCC4)c3n2)nc2ccccc21	0	3	-1	35*
CC(=O)N1CCN(CC(O)COC(c2ccc(Cl)cc2)c2ccc(Cl)cc2)CC1 (stereo not drawn)	0	0	0	-13
c1cc(CNc2ccc3ncc(-c4ccc5c(c4)OCO5)n3n2)ccn1	0	5	0	50*
CCn1c(=O)n(CC(=O)Nc2ccccc2OC)c(=O)c2ccccc21	0	9	-1	14
CCn1c(SCC(=O)Nc2cc(C)ccc2C)nnc1C1CC1	0	-1	0	7
Cc1ncc(CO)c(/C=N/NC(=O)c2cc3c(s2)CCCC3)c1O	-1	29	-1	40*
CCN1/C(=C/c2cc[n+](-c3ccc(Cl)cc3)cc2)C=Cc2ccccc21	-1	28	1	91*
c1ccc(NNC2=Nc3ccccc3CCC2)cc1	0	3	0	36*
Cc1ccc(SCCNC(=O)CCl)cc1	0	-1	0	43*
COc1ccc2cc3cc(C(=O)NCCc4ccc(OC)c(OC)c4)oc3nc2c1	0	-13	2	45*
COc1ccc(NC(=O)C2(C)CC3c4ccccc4C2c2ccccc23)cc1 (stereo not drawn)	1.9*	8	1	0
Cc1ccc(NC(=O)C(=O)NCC2CCCN2S(=O)(=O)c2ccc(C)cc2)cc1 (stereo not drawn)	1	8	-1	4
